system: RARb:RXRa (NR concentration 270 nM, RXRa partner concentration 90 nM); test: PBM binding z-score (relative to random genomic background probes); higher = stronger binding; sequences stand for … in GC…GCGATTGACAGCGTAGAATGAAGG
Summary of the method: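 Binding z-scores were set against random background probes. The data came from custom Agilent 4×180K protein-binding microarrays carrying double-stranded probes with 34-nt variable regions, incubated 1 h with ligand-free nuclear receptor dimers. Partner-specific antibodies detected binding, and scanned fluorescence was regression-normalized.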

Row | Sequence | PBM binding z-score
1 | TCTCGGAGGACACGAAAGGCCAGAGCTCGACATC | 1.82
2 | TGTCAAAGTTCAAAGGTAACGGAAGTATCCACAC | 5.07
3 | GCTGCTAGATCAGGTTGGTCAGCTAACGGGTACG | -0.392
4 | TCATATAGGTAAATCCTAGGTGAAAGTCCGATCT | 0.592
5 | GCTTACGGGTCAAAGGCTATAGCATGAATAGAAT | 3.69
6 | TCAAGTAGGTTAGGGGCATTCAGAATGGCGTCGA | 1.51
7 | ATCTCAAGGTAACAAGTTCAGTGAAAGAGAGGAC | 2.08
8 | CCGACTGGGGCAGAAAGGTTACTATACCATCCGG | 1.53
9 | CTCGAAAGGTCGTGCTCAGGTGCGTATACCAAAC | 3.75
10 | CCGACTGGGGCATAAGGGTACCATAAGCCAGCCC | 0.641
11 | TGTCAAAGTTGAAAGGTAACGTAAGTATCCACAC | 2.15
12 | TCGAGTAGGTAAGGGGCATTCAGAATGGCGTCGA | 0.496
13 | CCTACTGGGCCATTCAGAGGTCATTGGTCATATG | 3.03
14 | CAAACTAGGTCAAAGTCAAAGTCGGTTTGTGCCA | 4.01
15 | CAAACTAGGTCAAGAGGTCAACGTCCGCTTCCCG | 5.47
16 | CATACAGGGTCAGCTAGGCCAGAGTCGGGACGGC | 4.13
17 | GCTTGTATATCAAGGTTAAGAAAGACTAAGCTAA | 1.03
18 | ATATGTAGGTTAGCGGGTCATTCAGTTTGCGCAT | 2.31
19 | CGTCCAAGGTCGATGCTAGGTCAGTGAAAGCATT | 2.92
20 | GCAGACAGGTGAAACGCAGGTTACTCAGGGTGGC | 1.02

Row | Sequence | PBM binding z-score
21 | CGTCCAAGGTCATAGTAGGTCAGTGAAGACAGAT | 5.12
22 | ATCTCTAGGTAAGACTCAGTTCTGTGAAGAACGC | -0.117
23 | TCTCCTAGGTCAACGATGGTCAGCTAATCTGCTA | 4.28
24 | GGAATGAGGGCATTCGAGTTGATAGCATGGCGAT | 1.72
25 | GGAACGAGGGCAAGTTGAGAGCAGAGTTTGATGG | 2.74
26 | TCTTGTAAATCAACAGGAGGTTAAGAAAGATCGA | 0.847
27 | CTACCAAGGTGAACAAGATCGTTGATTACTATTC | 1.48
28 | ATCTGTAGGTAACAAGTTCAGTGAAAGAGAGGAC | 1.63
29 | CCGAGCAGGTTATGGGGCATTCAGGCAACGGTGA | 1.04
30 | GGAACGTGGGCAAGTTGATAGCAGAGTTTGATGG | -0.191
31 | TCGGGTAGGTTAGGGGCATTCAGAATGGCGTCGA | 1.74
32 | ACTGGGAGGACAAAGGTCAGAGCTACGCCAGTGA | 4.64
33 | CGTCCAAGGTCTATGCTAGGTCAGTGAAAGCATT | 1.62
34 | TCGAGAAGGTTACCAATGGGGCATTCAGCTTTCT | 2.26
35 | GCATATAGGTAATACAAGCTGAAAGTCCGATTGT | -0.475
36 | TCTTGTAGATCAACAAGAGGTTAAGAAAGATCGA | 0.99
37 | ACTAGCAGGCCATGGGTCACTCAAGATTAGTCCG | 1.94
38 | CGAACTAGGTAAGAACAGGACAGTGAAGGATGAT | -0.143
39 | ACTAGTTCGTCAGCTGAGGTCACACACAATTCGG | 3.52
40 | TAGCCTGGGTCATTGGGCCAGTATAGTACGCATC | 3.34

— the supplement of paper PMC6555819
